The panel holds about 83,000 compounds, 20% with a hit somewhere; the sample as a whole holds those more often.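 Single-concentration screen, 48 h exposure, 96-well plates. Endpoint: percent growth. Below 10 = active.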 Activity calls are given as the source filed them.
System: HCC-2998 colon
Assay: NCI-60 one-dose screen, 48 h (100 = growth as untreated, 0 = no growth, -100 = all killed)
Conditions: 10 µM unless noted

For O=CC1(C2(C=O)c3ccccc3-c3ccccc32)c2ccccc2-c2ccccc21, which growth is on record?
Its growth is -41.5% (active).

With N#Cc1c(-c2cccs2)cc(-c2cccnc2)[nH]c1=O as the compound, how does the growth read?
Its growth is 114% (inactive).

CCOC(=O)c1cnc2ccccc2c1Cl was tested. Which growth did it give?
Its growth is 98.4% (inactive).

Cn1cccc1C(=O)C1C(c2cccc([N+](=O)[O-])c2)C2C3CCCCC3CN2C12C(=O)Nc1ccc(Cl)cc12 (stereo not given) was tested. Which growth did it give?
The growth was 64.5% (inactive).

Cc1ccccc1/C=C1\CN(C(=O)OC(C)(C)C)C/C(=C\c2ccccc2C)C1=O was tested. Which growth did it give?
Its growth is 3.27% (active).

Cc1ccc(-c2cc(-c3ccc(Cl)cc3)nc(NC(=O)c3cccnc3)n2)cc1 was tested. Which growth did it give?
The growth was 115% (inactive).

How did the growth turn out when O=c1c2cc(-c3ccccc3)sc2nc2sc(-c3ccccc3)nn12 was run?
The growth was 101% (inactive).

How did the growth turn out when COc1ccc2nc(NC(=O)CSc3nnc4n3S(=O)(=O)c3ccccc3N4C)sc2c1 was run?
The growth was 108% (inactive).

Cc1ccc(/C=C2\CN(C(=O)OC(C)(C)C)C/C(=C\c3ccc(C)cc3)C2=O)cc1 was tested. Which growth did it give?
Its growth is 29.5% (inactive).

O=C(Nn1c2c(sc1=Nc1ccccc1)C(=O)c1ccccc1C2=O)c1cc2ccc1CCc1ccc(cc1)CC2 was tested. Which growth did it give?
Its growth is 86.8% (inactive).

How did the growth turn out when O=C1Nc2ccc(I)cc2C1=O was run?
The growth was 62.9% (inactive).

With Fc1ccc2[nH]cc(-c3nonc3-c3c[nH]c4ccc(Br)cc34)c2c1 as the compound, how does the growth read?
The growth was 2.9% (active).

O=C(/C=C/c1ccc(Cl)cc1)c1cccc(Nc2nc(Nc3ccccc3)nc(Nc3ccccc3)n2)c1 was tested. Which growth did it give?
Its growth is 88.8% (inactive).

How did the growth turn out when O=[N+]([O-])c1ccc(S(=O)(=O)N2CCN(C3=NS(=O)(=O)c4ccccc4N3c3ccccc3)CC2)cc1 was run?
The growth was 91.3% (inactive).

For Oc1ccc(CCn2c(O)c(/C=C3\CN=c4ccccc4=N3)sc2=S)cc1, which growth is on record?
Its growth is 87.1% (inactive).

CCOC(=O)/C=C1\S/C(=N\Nc2cc(=O)[nH]c3ccc(Cl)cc23)N(c2ccccc2)C1=O was tested. Which growth did it give?
Its growth is 105% (inactive).

For CCOC(=O)c1cn2ncnc(Oc3ccc(NC(=O)NC4CCCCC4)c(Cl)c3)c2c1C, which growth is on record?
Its growth is 94.6% (inactive).

For Fc1cc2c(cc1Cl)N(c1ncnc3ccc(-c4cnc5[nH]ncc5c4)cc13)CC2, which growth is on record?
Its growth is 69.1% (inactive).

Which growth does the source give for CC1=C(Nc2ccc(N3CCN(C)CC3)cc2)C(=O)c2cncnc2C1=O here?
The growth was 126% (inactive).

Which growth does the source give for COc1ccc(C(=O)Nc2ncc(Cc3ccc(F)cc3)s2)cc1 here?
Its growth is 8.19% (active).

Cc1ccc(CNc2ccc(Cl)cc2NCc2ccc(C)c(O)c2)cc1O was tested. Which growth did it give?
Its growth is 22.7% (inactive).

With COc1cc(NC(C)CCCNC(C)C)c2ncccc2c1OC (stereo not given) as the compound, how does the growth read?
Its growth is 91.7% (inactive).

Cc1ccc(NC(=S)NNC(=S)NNc2ccccc2)cc1C was tested. Which growth did it give?
Its growth is 123% (inactive).

How did the growth turn out when COc1ccc(/C=N/C2=C(C#N)C(c3cccc(Cl)c3)c3c(ccc4ccccc34)O2)cc1 (stereo not given) was run?
Its growth is 65.4% (inactive).

How did the growth turn out when C#CCOc1ccc2ncnc(Nc3cccc(NC(=O)C=C)c3)c2c1 was run?
Its growth is 90.8% (inactive).

Which growth does the source give for Cc1nc2c(=O)[nH]c(SCC(=O)Nc3cccc(F)c3)nc2[nH]c1=O here?
The growth was 104% (inactive).

How did the growth turn out when CC1(C)c2[nH]c3ccccc3c2C[C@]2(C)[C@H]3CC=C4[C@@H]5C[C@@](C)(C(N)=O)CC[C@]5(C)CC[C@@]4(C)[C@]3(C)CC[C@@H]12 was run?
The growth was 69.6% (inactive).

How did the growth turn out when CCOC(=O)c1cc(-c2ccc([N+](=O)[O-])cc2)n(-c2ccc(C(=O)O)c(O)c2)c1C was run?
The growth was 98.9% (inactive).

For Nc1c(C(=O)Nc2ccncc2)sc2nc3c(cc12)CCCCCC3, which growth is on record?
Its growth is 94.1% (inactive).

With COc1cccc(NC(=O)Cn2cc(CN3CCN(c4ccnc5cc(Cl)ccc45)CC3)nn2)c1 as the compound, how does the growth read?
The growth was 93% (inactive).

COC(=O)c1cc(-c2ccc(OC)cc2)[nH]c1N/N=C/c1c(Cl)cccc1Cl was tested. Which growth did it give?
Its growth is 67.4% (inactive).

Which growth does the source give for O=C1CC(N2C(=O)/C(=C/C(Cl)=C\c3ccc([N+](=O)[O-])cc3)SC2=S)C(=O)N1c1ccc(Cl)cc1 (stereo not given) here?
Its growth is -22.9% (active).

Which growth does the source give for Clc1ccc2c(c1)N(c1ncnc3ccc(-c4cnc5[nH]ncc5c4)cc13)CC2 here?
Its growth is 36.6% (inactive).

With O=C1Nc2ccc(Br)cc2/C1=N/c1n[nH]c(=S)s1 as the compound, how does the growth read?
Its growth is 97.5% (inactive).

For O=C1C(Cl)=C(Oc2ccccc2)C(=O)c2ccccc21, which growth is on record?
The growth was 66.5% (inactive).

For Cn1cc(-c2csc(-c3ccc(Cl)cc3)n2)c2cccnc21, which growth is on record?
Its growth is -91.9% [100 µM] (active).

Which growth does the source give for Brc1ccc2[nH]cc(-c3nonc3-c3c[nH]c4ccccc34)c2c1 here?
The growth was 21.5% (inactive).

COc1ccc(C2=Nc3c/c(=C\c4c(O)[nH]c5ccc(Cl)cc45)ccc3=N2)cc1 was tested. Which growth did it give?
Its growth is 35.5% (inactive).

How did the growth turn out when CC(C)NC1CCC(Nc2ccnc3cc(Cl)ccc23)CC1 (stereo not given) was run?
Its growth is 101% (inactive).

Cc1cc(=O)[nH]c2c(C#N)cnn12 was tested. Which growth did it give?
Its growth is 101% (inactive).

Reference: PubChem BioAssay (NCI)
